# Shown are actives, neighbours in structure and some others; about 9.2% of the full set was active somewhere.
# HTT ATP protect: protects HTT-Q103 PC12 cells, measured by ATP; 230,000 tested, 0.14% active; Potency, µM (top dose mostly 56.4 µM), inactives show cytoprotection (ATP increase), actives largely listed as activators; PC12 HTT-Q103 induced, cytoprotection, ATP luminescence, 40 h; active means well fitted curve in the direction sought with a large enough effect; inconclusive means small, poorly fitted or top-dose-only effect, or another doubt; inactive means no such curve, though single readings can be large; an effect the other way counts as inactive or inconclusive; further: % of control where 0% means no effect; nearly all actives have a fitted effect of over 45% in size
#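 PC12 cells with ecdysone-inducible HTT exon 1 Q103-GFP, induced with 100 nM tebufenozide and co-treated with library compounds in a dose series (1536-well, 1500 cells/well). Cytoprotection read as ATP content by ATPlite luminescence.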
# HPGD inh: inhibitors of human 15-hydroxyprostaglandin dehydrogenase (HPGD). 150,000 tested, 4.3% active. Potency, µM, without a hit: at the highest dose activity change, negative = inhibition, most hits filed as inhibitors. P15428. purified HPGD, NADH fluorescence kinetic, PGE2 substrate. AID 894; further: on the % scale 0 is the no-effect control and ±100 the full control effect
# Target sequence (P15428 whole entry, looked up): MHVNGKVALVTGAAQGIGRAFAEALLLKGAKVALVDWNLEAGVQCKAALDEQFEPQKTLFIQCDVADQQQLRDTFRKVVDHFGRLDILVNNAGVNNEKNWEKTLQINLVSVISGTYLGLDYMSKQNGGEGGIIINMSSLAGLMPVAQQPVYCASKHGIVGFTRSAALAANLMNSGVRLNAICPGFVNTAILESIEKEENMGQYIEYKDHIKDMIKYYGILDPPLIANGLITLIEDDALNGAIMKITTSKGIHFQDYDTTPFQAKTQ
#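 NADH formation kinetics: reaction with 30 uM PGE2 and 1 mM NAD+ (final), 20 nM enzyme, Tris-HCl pH 8 with Tween 20, after 15 min compound preincubation at room temperature. Fluorescence change, last versus first of five reads.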
# HTT aggregate: mutant huntingtin aggregation inhibition | PC12 HttQ103-GFP aggregates, Acumen cytometry, 40 h | 220,000 tested, 1.1% active | Potency, µM (titrated, usually from 46.1 µM), for the others: at the top dose activity change, negative = inhibition, most hits filed as inhibitors; active means well fitted curve in the direction sought with a large enough effect; inconclusive means small, poorly fitted or top-dose-only effect, or another doubt; inactive means no such curve, though single readings can be large; an effect the other way counts as inactive or inconclusive; further: on the % scale 0 is the no-effect control and ±100 the full control effect; nearly all actives have a fitted effect of over 60% in size
#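 Inducible Q103 Huntingtin exon 1–GFP PC12 line, 1500 cells/well in phenol red free DMEM with 5% equine and 5% calf serum. Tebufenozide 100 nM induced expression; compounds titrated; aggregates quantified by cytometry.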
# JMJD2E inh: blocks human JMJD2E demethylase activity; JMJD2E catalytic domain, FDH-coupled NADH fluorescence (FDH is formaldehyde dehydrogenase); Potency, µM (highest dose often 57.1 µM), inactives show top-dose activity change, negative = inhibition, usual class: inhibitors; B2RXH2; AID 2147; 230,000 tested, 1.6% active;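 further: 0% = wells with enzyme and -100% = buffer wells without enzyme; nearly all actives have a fitted effect of over 50% in size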
# Target sequence (B2RXH2 1-337 limits assumed): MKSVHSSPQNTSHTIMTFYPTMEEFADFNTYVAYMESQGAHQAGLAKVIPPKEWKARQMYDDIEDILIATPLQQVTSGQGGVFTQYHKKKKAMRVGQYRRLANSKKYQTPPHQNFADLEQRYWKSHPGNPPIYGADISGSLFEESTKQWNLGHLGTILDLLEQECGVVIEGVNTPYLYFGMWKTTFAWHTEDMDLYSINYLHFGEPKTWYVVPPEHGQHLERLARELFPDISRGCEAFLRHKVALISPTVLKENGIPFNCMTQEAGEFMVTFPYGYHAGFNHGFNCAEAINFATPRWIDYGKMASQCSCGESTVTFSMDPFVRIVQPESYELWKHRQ
# LMNA splice mod: modulators of lamin A splicing | HeLa LMNA splicing GFP/RFP minigene ratio, 48 h | Potency, µM (top dose mostly 46.1 µM), inactives show at the highest dose ratio change, negative = inhibition, most hits filed as inhibitors | 200,000 tested, 0.01% active | AID 1487; active means well fitted inhibition curve with a large enough effect in the signal ratio, with a control signal flat, not every such curve was filed as active; inconclusive means small, poorly fitted or top-dose-only effect, or effect the other way, or a change in a side signal; the % refers to the signal ratio; further: on the % scale 0 is the no-effect control and ±100 the full control effect
#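 S3 HeLa cells stably expressing lamin A-EGFP splicing minigene plus DsRed2, 600 cells/well, 48 h compound exposure at 37C. Laser-scanning cytometry; analysed as GFP (500-530 nm)/RFP (575-640 nm) total intensity ratio; 0.5% DMSO vehicle.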
# ALDH1A1 block: blocks purified human ALDH1A1 activity. 220,000 tested, 7.3% active. Purified ALDH1A1, NADH fluorescence, propionaldehyde substrate. AID 1030. P00352. Potency, µM (highest dose often 75.3 µM), for inactives: at the highest dose activity, negative = inhibition, usual class: inhibitors;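 further: plate controls were no enzyme wells and a reference inhibitor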
# * hit, by the source's call; ? = inconclusive; . = no result given; ! = not confirmed by another sample; [ ] = dose if it differs, or a comment. Unless noted, the call rests on the fitted dose curve; in most records, active means well fitted inhibition curve with a large enough effect (not every such curve was filed as active); inconclusive means small, poorly fitted or top-dose-only effect, or another doubt; inactive means no such curve, though single readings can be large or run the other way. Potency means the concentration at half of the fitted maximal effect.
SMILES,HTT ATP protect,HPGD inh,HTT aggregate,JMJD2E inh,LMNA splice mod,ALDH1A1 block
CCN(C(=O)COC(=O)CNC(=O)c1ccc(C)c(C)c1)C1CCS(=O)(=O)C1 (stereo not drawn),36%[10 µM],-12%,6%,5%,-8%,25µM*
O=C(CSc1nc2c([nH]c3ccccc32)c(=O)n1-c1ccccc1)c1ccc(Cl)cc1,.,.,.,.,-4%[46 µM],.
CCCCC1(C)OC(=O)C(=Cc2ccc(N(CC)CC)cc2)C(=O)O1 (stereo not drawn),-34%,20µM*,1%,-13%,2%,0.4µM*
CCCCC(CC)CN1CN(CC(CC)CCCC)CC(C)(N)C1 (stereo not drawn),21%,-6%,.,-17%,.,1%
COc1ccc(CSC(=N)N)cc1[N+](=O)[O-],8%[10 µM],-1%,?,-2%,?,28µM*
O=C(Nc1ccc2ccccc2c1)C(=O)C1C(=O)Nc2ccccc21 (stereo not drawn),3%[10 µM],.,15%[9.22 µM],8.9µM*,.,-2%
COC(=O)c1cn[nH]c1NC(=S)Nc1ccc(C)cc1Cl,-52%[10 µM],-27%,?,7%,15%,7.9µM*
CC1=NOC(=O)/C1=C\c1ccc(-c2ccc(Br)cc2)o1,-28%,.,-14%,?,.,10µM*
COc1cc(OC)cc(C(=O)Nc2nnc(NC(=S)Nc3ccccc3)s2)c1,29%[10 µM],-20%,26%,-6%,?,22µM*
N#CC1=C(N)Oc2cc(O)ccc2C1c1ccccc1 (stereo not drawn),-1%,-3%,-10%,-1%,-13%,?
CCN(CC)S(=O)(=O)c1nnc(NC(=O)COc2ccc(C)cc2)s1,.,.,.,.,26%[46 µM],.
CCOC(=O)c1scc(-c2ccc(C)cc2)c1S(=O)(=O)N1CCN(c2ccccc2F)CC1,.,.,.,.,4%[46 µM],.
CCOC(=O)c1nc2ccccc2c(=O)[nH]1,6%[10 µM],.,0%[9.22 µM],10%,.,-7%
CC(C)(C)OC(=O)NNC(=O)Nc1ccccc1C(F)(F)F,.,.,-11%,7%,?,4%
O=C(CC(=O)c1ccncc1)c1ccccc1,9%[10 µM],3.5µM*,.,.,.,3.5µM*
O=[N+]([O-])c1c(Cl)cc(Cl)cc1Cl,?,-7%,.,.,.,26%
CCS(=O)(=O)N1N=C(c2cccc(NS(C)(=O)=O)c2)CC1c1ccc(C)cc1 (stereo not drawn),-18%,.,-16%,-7%,?,20µM*
C/C(CC(=O)Nc1ccc(Cl)c(C(F)(F)F)c1)=N\NC(=O)c1ccccc1O,-4%[10 µM],-29%,16µM*,?,?,0%
CSc1nc2ccc(NS(=O)(=O)c3ccc4c(c3)OCCO4)cc2s1,11%[10 µM],-22%,8.9µM*,-2%,?,-3%
O=C(Nc1ccc(N2CCN(C(=O)c3ccccc3)CC2)c(Cl)c1)c1ccco1,-22%,-9%,22µM*,1%,?,?
O=C(Nc1ccc2nc(SCC(=O)N3CCCC3)sc2c1)c1cccc(Br)c1,.,.,.,.,-15%[46 µM],.
COc1ccc(-n2c(=O)c(CCc3ccccc3)nc3cnc(N4CCOCC4)nc32)cc1,-46%,.,.,.,-8%,?
Cc1cc(NC(=O)c2c(-c3ccccc3Cl)noc2C)no1,-11%,-10%,24%,5%,-9%,6%
Cc1o[nH]c(=O)c1CCC(N)C(=O)O (stereo not drawn),-18%,.,.,.,.,9%
CC(=O)Nc1ccc(C(=O)N/N=C/c2ccccc2OC(=O)c2ccc(Cl)cc2)cc1,-36%,-23%,?,-3%,5%,16%
SMILES,HTT ATP protect,HPGD inh,HTT aggregate,JMJD2E inh,LMNA splice mod,ALDH1A1 block
S=C(Nc1ccccc1)N1N=CCC1c1ccccc1 (stereo not drawn),-2%,0%,20%,-2%,0%,?
COc1c(Br)cc2c(C)c(C(=O)O)oc2c1Br,-6%,14µM*,-23%,-2%,?,?
CCc1ccccc1NC(=O)N1CCN(c2nnc(C)c3c(C)n(-c4ccccc4)nc23)CC1,.,.,.,.,7%[46 µM],.
Clc1ccc(-c2cn3nc4c(nc3n2)CCCC4)cc1,-62%,?,-7%,?,-3%,?
CN(C)S(=O)(=O)c1cccc(NC(=S)N/N=C/C(c2ccccc2)c2ccccc2)c1,2%[10 µM],18µM*,20%,?,-10%,10µM*
COCCNc1nc2c(c(=O)n(C)c(=O)n2C)n1Cc1cccc(C)c1,-12%[10 µM],1%,16µM*,11%,?,2%
CCOC(=O)c1ccc(N2C(=O)CC(SCC(N)C(=O)OCC)C2=O)cc1 (stereo not drawn),-87%[10 µM],-8%,?,0%,14%,3.5µM*
COc1cccc(-c2cncnc2NCc2cccnc2)c1,-47%,.,.,.,7%,16%
COc1ccccc1OCCCOc1c(C)cc(C)cc1Br,21%[10 µM],-27%,-5%,4%,-13%,13%
S=c1[nH]nc(-c2cccnc2)o1,-20%[0.074 µM],-9%,-15%,-9%,5%,-11%
COc1ccccc1N(CC(=O)NC1CCCC1)C(=O)c1oc(C(C)(C)C)cc1C,31%[10 µM],.,15%[9.22 µM],1%,8%[46 µM],2%
COc1cc(NC(=O)c2ccc3c(=O)n(Cc4ccco4)c(=S)[nH]c3c2)cc(OC)c1OC,-82%[10 µM],-11%,?,15%,?,1.3µM*
CSc1ccc(Cl)c(C(=O)NC2CCCC2)c1,-2%,16µM*,4%,3%,12%,9%
Cc1csc(NC(=O)c2ccccc2O)n1,-83%[0.074 µM],?,?,?,-10%,?
COc1ccc(-n2c(=O)c(CCc3ccccc3)nc3cnc(N4CCN(C)CC4)nc32)cc1,-18%,.,.,.,3%,-11%
CCOC(=O)COc1ccc(Br)cc1/C=C/c1[nH]c(=O)[nH]c(=O)c1[N+](=O)[O-],-12%,.,?,?,248%[46 µM],?
CCCN1C(=O)/C(=C/c2nc3ccccc3c(=O)[nH]2)c2ccccc21,32%[0.074 µM],-5%,10%,?,10%,2.5µM*
O=C(Nc1ccccc1)C1=C[C@H](c2ccc3c(c2)OCO3)C[C@H](OCCCCO)O1,-30%[10 µM],.,2%[9.22 µM],-3%,.,-1%
CCN(CC)CCNC(=O)c1ccc(NC(=O)c2ccc(Cl)c(S(=O)(=O)Nc3ccccc3OC)c2)cc1,24%,-7%,-1%,-1%,6%,-2%
Oc1ccc(Br)cc1-c1cc(-c2ccccc2F)[nH]n1,-13%,4.5µM*,-5%,-11%,-2%,2%
COc1ccc(CNc2ncnc3ccc(-c4ccc(C(=O)N(C)C)cc4)cc23)c(OC)c1,-82%,.,.,.,?,?
CCCCCC#CCC#CCC#CCC#CCCCC(=O)O,13%,-12%,27%,16µM*!,1%,-10%

# Assay outcomes deposited in PubChem BioAssay by National Center for Advancing Translational Sciences (NCATS).
